Source: the supplement of paper PMC6522484
± gives the standard deviation of the averaged measurements.

Legend:
[1] = tested on: DLD1; assay: cell viability (CellTiter-Glo) relative to plate median (fraction of plate median); higher = more viable cells; details: 5 µM; treatment time 24 h; reporter: 7TFP
In short: (§1)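 For this screen, colorectal cancer cell lines carrying stable lentiviral TCF/Wnt firefly luciferase reporters, either 7TFP or TCF4/Wnt, were seeded into 384-well plates. A day's wait of 24 h preceded addition of library compounds at a final 5 µM, which stayed on the cells for 24 h. Firefly luciferase or CellTiterGlo luminescence, read on parallel plates, was normalised to the plate median per well, and the reported value is the mean of two independent replicates.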

[2] = tested on: HCT116; assay: as above; details: 5 µM; treatment time 24 h; reporter: TCF4/Wnt
In short: as §1

[3] = tested on: SW480; assay: as above; details: 5 µM; treatment time 24 h; reporter: 7TFP
In short: as §1

[4] = tested on: DLD1; assay: TCF/Wnt firefly luciferase reporter signal relative to plate median (fraction of plate median); higher = higher Wnt reporter signal; details: 5 µM; treatment time 24 h; reporter: 7TFP
In short: as §1

[5] = tested on: SW480; assay: as above; details: 5 µM; treatment time 24 h; reporter: 7TFP
In short: as §1

With `COc1cc(O)c2c(=O)oc3cc(O)cc(C)c3c2c1` [Alternariol-9-methylether] the cell viability [1] was 0.979 ± 0.044, the cell viability [2] was 1.03 ± 0.073 and the cell viability [3] was 1.01 ± 0.042. The “TCF/Wnt firefly luciferase reporter signal” value [4] was 0.946 ± 0.1 and the “TCF/Wnt firefly luciferase reporter signal” value [5] was 1.06 ± 0.064.

`C=C[C@H]1CN2CC[C@H]1C[C@H]2[C@H](O)c1ccnc2ccccc12` showed a cell viability [1] of 1.03 ± 0.059, a cell viability [2] of 1.07 ± 0.042 and a cell viability [3] of 1.01 ± 0.023. For the same compound, the “TCF/Wnt firefly luciferase reporter signal” value [4] was 0.862 ± 0.061 and the “TCF/Wnt firefly luciferase reporter signal” value [5] was 0.981 ± 0.028.

Work on `CC[C@@]1(O)C[C@H](O[C@H]2C[C@H](N(C)C)[C@H](O[C@H]3C[C@@H]4O[C@H]5CC(=O)[C@H](C)O[C@H]5O[C@@H]4[C@H](C)O3)[C@H](C)O2)c2c(cc3c(c2O)C(=O)c2c(O)ccc(O)c2C3=O)[C@H]1C(=O)OC` [Cinerubin-B] yielded a cell viability [1] of 1.04 ± 0.12, a cell viability [2] of 0.993 ± 0.067 and a cell viability [3] of 1.01 ± 0.028. The “TCF/Wnt firefly luciferase reporter signal” value [4] was 0.991 ± 0.15 and the “TCF/Wnt firefly luciferase reporter signal” value [5] was 1.07 ± 0.028.

`CCC1(C2=NCCN2)Cc2ccccc2O1` (stereo not given) showed a cell viability [1] of 0.9965 ± 0.005, a cell viability [2] of 1.04 ± 0.021 and a cell viability [3] of 1.02 ± 0.09. The “TCF/Wnt firefly luciferase reporter signal” value [4] was 1.015 ± 0.0071 and the “TCF/Wnt firefly luciferase reporter signal” value [5] was 1.04 ± 0.035.

Work on `O=C(NC(=O)c1c(F)cccc1F)Nc1ccc(Cl)cc1` yielded a cell viability [1] of 1.01 ± 0.021, a cell viability [2] of 0.939 ± 0.07 and a cell viability [3] of 1.01 ± 0.016. The “TCF/Wnt firefly luciferase reporter signal” value [4] was 0.914 ± 0.18 and the “TCF/Wnt firefly luciferase reporter signal” value [5] was 0.876 ± 0.044.

`c1ccc(/N=N/c2ccccc2)cc1` gave a cell viability [1] of 1.03 ± 0.021, a cell viability [2] of 0.981 ± 0.027 and a cell viability [3] of 1.04 ± 0.028. The “TCF/Wnt firefly luciferase reporter signal” value [4] was 1.04 ± 0.088 and the “TCF/Wnt firefly luciferase reporter signal” value [5] was 0.986 ± 0.091.

With `O=C1CCCN1CC#CCN1CCCC1` the cell viability [1] was 1.07 ± 0.092, the cell viability [2] was 1.11 ± 0.028 and the cell viability [3] was 1.05 ± 0.042. The “TCF/Wnt firefly luciferase reporter signal” value [4] was 1.01 ± 0.032 and the “TCF/Wnt firefly luciferase reporter signal” value [5] was 0.8175 ± 0.0035.

Compound `NCCc1cc(O)c(O)cc1O` has a cell viability [1] of 1.04 ± 0.065, a cell viability [2] of 1.03 ± 0.028 and a cell viability [3] of 0.983 ± 0.025. For the same compound, the “TCF/Wnt firefly luciferase reporter signal” value [4] was 1.13 ± 0.16 and the “TCF/Wnt firefly luciferase reporter signal” value [5] was 1.24 ± 0.021.

Compound `CO[C@]12C[C@@H](COC(=O)c3cncc(Br)c3)CN(C)[C@@H]1Cc1cn(C)c3cccc2c13` has a cell viability [1] of 0.999 ± 0.16, a cell viability [2] of 0.976 ± 0.033 and a cell viability [3] of 0.999 ± 0.03. For the same compound, the “TCF/Wnt firefly luciferase reporter signal” value [4] was 0.968 ± 0.1 and the “TCF/Wnt firefly luciferase reporter signal” value [5] was 1 ± 0.04.

For `CCCC(C)C1(CC)C(=O)NC(=S)NC1=O` (stereo not given), the cell viability [1] was 1.005 ± 0.0071, the cell viability [2] was 1.03 ± 0.11 and the cell viability [3] was 1.02 ± 0.035. For the same compound, the “TCF/Wnt firefly luciferase reporter signal” value [4] was 1.16 ± 0.15 and the “TCF/Wnt firefly luciferase reporter signal” value [5] was 0.974 ± 0.065.

Work on `C[CH2][Hg][S]c1ccccc1C(=O)[O-].[Na+]` yielded a cell viability [1] of 0.303 ± 0.39, a cell viability [2] of 0.378 ± 0.36 and a cell viability [3] of 0.0225 ± 0.0017. For the same compound, the “TCF/Wnt firefly luciferase reporter signal” value [4] was 0.274 ± 0.37 and the “TCF/Wnt firefly luciferase reporter signal” value [5] was 0.0216 ± 0.0027.

Compound `COc1ccc(C(=O)O)cc1OC` has a cell viability [1] of 0.902 ± 0.18, a cell viability [2] of 1.04 ± 0.098 and a cell viability [3] of 0.984 ± 0.023. For the same compound, the “TCF/Wnt firefly luciferase reporter signal” value [4] was 0.949 ± 0.087 and the “TCF/Wnt firefly luciferase reporter signal” value [5] was 0.9985 ± 0.0021.

With `COc1ccc2c(c1)[C@]13CCCC[C@@H]1[C@H](C2)N(C)CC3` the cell viability [1] was 1 ± 0.053, the cell viability [2] was 0.992 ± 0.096 and the cell viability [3] was 1.02 ± 0.035. The “TCF/Wnt firefly luciferase reporter signal” value [4] was 1.03 ± 0.14 and the “TCF/Wnt firefly luciferase reporter signal” value [5] was 1 ± 0.023.
